These results are taken from paper PMC7862700, “An all-to-all approach to the identification of sequence-specific readers for epigenetic DNA modifications on cytosine”.

Holding throughout (test): DAPPL (digital affinity profiling via proximity ligation, sequencing); 10 mM Tris-HCl pH 7.5, 50 mM NaCl, 1 mM DTT, 4% glycerol, room temperature, 30 min; GST-TFs on glutathione beads, 16-mer random dsDNA library, 0.1% formaldehyde crosslink after washing; high values mean tight binding
The target of one assay is T1, FEV (Homo sapiens, UniProt Q99581 1-238).
T1 sequence: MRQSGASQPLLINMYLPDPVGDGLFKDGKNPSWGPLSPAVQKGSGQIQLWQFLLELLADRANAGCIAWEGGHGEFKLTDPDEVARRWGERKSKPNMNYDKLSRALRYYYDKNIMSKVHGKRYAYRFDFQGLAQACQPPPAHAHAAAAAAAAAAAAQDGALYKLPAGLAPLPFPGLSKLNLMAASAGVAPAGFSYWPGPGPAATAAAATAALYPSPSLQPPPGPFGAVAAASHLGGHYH
Conditions: protein: recombinant; tags: N-terminal GST; dsDNA, one strand shown. Summed up: (§1)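 Binding signal is each hexamer's read frequency for a factor divided by its frequency in the tag-only sample. The factors were GST-fused human transcription factors from yeast, captured on glutathione beads, DNA-barcoded and pooled with that sample. Pools were incubated with 200 nmole of a random double-stranded 16-mer DNA library in Tris/NaCl/DTT/glycerol buffer at room temperature for 30 min, then washed, crosslinked with 0.1% formaldehyde, proximity-ligated with BsaI/T4 ligase (1 h, 37 °C), PCR-amplified and sequenced on an Illumina NextSeq500.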

For a further assay, the target named is ETV5 (Homo sapiens, UniProt P41161 1-510). The settings on record: protein: recombinant; tags: N-terminal GST; dsDNA, one strand shown. Summed up: as §1
The target in the next assay is HSF1 (Homo sapiens, UniProt Q00613 1-529). Conditions: protein: recombinant; tags: N-terminal GST; chain copies: 3; dsDNA, one strand shown. The essentials: as §1
Another assay concerns the target T2, SPIC (Homo sapiens, UniProt Q8N5J4 1-248).
T2 sequence: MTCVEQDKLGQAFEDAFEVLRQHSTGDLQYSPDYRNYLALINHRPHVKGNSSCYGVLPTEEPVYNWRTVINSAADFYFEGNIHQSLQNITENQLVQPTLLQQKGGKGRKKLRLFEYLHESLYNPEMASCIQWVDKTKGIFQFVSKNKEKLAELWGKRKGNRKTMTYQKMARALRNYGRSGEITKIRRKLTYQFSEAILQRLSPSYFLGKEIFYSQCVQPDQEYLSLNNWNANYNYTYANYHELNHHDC
The settings on record: protein: recombinant; tags: N-terminal GST; dsDNA, one strand shown. The essentials:
as §1

Another assay has as its target ELF4 (Homo sapiens, UniProt Q99607 1-663). Conditions: protein: recombinant; tags: N-terminal GST; dsDNA, one strand shown. The essentials: as §1
A further assay concerns the target T3, ELK4 (Homo sapiens, UniProt P28324-2 1-405).
T3 sequence: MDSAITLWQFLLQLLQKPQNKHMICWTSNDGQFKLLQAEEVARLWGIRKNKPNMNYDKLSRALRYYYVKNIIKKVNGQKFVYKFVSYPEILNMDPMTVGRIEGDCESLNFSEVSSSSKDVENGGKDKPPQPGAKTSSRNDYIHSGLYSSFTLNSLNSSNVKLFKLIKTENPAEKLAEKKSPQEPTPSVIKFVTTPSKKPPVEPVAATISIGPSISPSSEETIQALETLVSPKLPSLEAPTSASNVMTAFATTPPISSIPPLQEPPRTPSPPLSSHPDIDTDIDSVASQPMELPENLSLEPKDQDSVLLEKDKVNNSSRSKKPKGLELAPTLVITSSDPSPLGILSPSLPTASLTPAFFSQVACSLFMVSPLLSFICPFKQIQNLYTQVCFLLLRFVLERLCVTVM
Conditions: protein: recombinant; tags: N-terminal GST; dsDNA, one strand shown. Summed up: as §1

Another assay addresses T4, ETV2 (Homo sapiens, UniProt O00321 1-342).
T4 sequence: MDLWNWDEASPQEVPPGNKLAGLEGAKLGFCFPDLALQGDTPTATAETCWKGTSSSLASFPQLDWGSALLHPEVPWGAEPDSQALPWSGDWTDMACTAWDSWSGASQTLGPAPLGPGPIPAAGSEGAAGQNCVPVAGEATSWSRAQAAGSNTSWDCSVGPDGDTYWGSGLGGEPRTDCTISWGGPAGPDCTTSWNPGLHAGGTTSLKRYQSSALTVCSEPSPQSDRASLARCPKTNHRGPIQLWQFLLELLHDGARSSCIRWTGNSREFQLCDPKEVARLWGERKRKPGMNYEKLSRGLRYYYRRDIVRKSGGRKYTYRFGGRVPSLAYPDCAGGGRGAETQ
Conditions: protein: recombinant; tags: N-terminal GST; dsDNA, one strand shown. The essentials: as §1

Another assay has as its target T5, ELF3 (Homo sapiens, UniProt P78545 1-371).
T5 sequence: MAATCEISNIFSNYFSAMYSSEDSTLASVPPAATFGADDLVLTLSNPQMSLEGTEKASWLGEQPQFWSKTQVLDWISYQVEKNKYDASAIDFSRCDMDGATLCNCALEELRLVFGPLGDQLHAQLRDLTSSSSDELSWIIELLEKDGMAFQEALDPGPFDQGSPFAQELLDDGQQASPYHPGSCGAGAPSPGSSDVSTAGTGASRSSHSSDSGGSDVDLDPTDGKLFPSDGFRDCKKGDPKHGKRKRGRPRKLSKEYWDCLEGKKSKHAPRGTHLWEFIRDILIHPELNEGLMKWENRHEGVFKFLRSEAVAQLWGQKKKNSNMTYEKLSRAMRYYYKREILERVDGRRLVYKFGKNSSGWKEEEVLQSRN
Conditions: protein: recombinant; tags: N-terminal GST; dsDNA, one strand shown. Summed up:
as §1

The next assay concerns the target CRX (Homo sapiens, UniProt O43186 1-299). The settings on record: protein: recombinant; tags: N-terminal GST; dsDNA, one strand shown. The essentials: as §1
Another assay has as its target ETV1 (Homo sapiens, UniProt P50549 1-477). Conditions: protein: recombinant; tags: N-terminal GST; dsDNA, one strand shown. The essentials:
as §1

Another assay deals with T6, ERF (Homo sapiens, UniProt P50548 1-548).
T6 sequence: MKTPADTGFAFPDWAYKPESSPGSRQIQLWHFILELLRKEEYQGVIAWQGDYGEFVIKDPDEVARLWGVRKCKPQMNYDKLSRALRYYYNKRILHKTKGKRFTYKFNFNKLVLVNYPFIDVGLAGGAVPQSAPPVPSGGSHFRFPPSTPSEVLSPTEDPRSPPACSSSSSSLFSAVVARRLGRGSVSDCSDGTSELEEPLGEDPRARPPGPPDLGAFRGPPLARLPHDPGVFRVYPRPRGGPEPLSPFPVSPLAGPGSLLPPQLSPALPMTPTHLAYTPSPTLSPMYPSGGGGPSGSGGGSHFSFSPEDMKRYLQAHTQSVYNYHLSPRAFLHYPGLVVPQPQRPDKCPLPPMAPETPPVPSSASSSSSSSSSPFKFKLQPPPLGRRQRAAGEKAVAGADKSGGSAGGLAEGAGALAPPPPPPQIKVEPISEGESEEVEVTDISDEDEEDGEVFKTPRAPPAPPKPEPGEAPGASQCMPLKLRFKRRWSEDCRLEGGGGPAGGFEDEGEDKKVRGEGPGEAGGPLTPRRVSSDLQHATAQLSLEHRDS
The settings on record: protein: recombinant; tags: N-terminal GST; dsDNA, one strand shown. Summed up:
as §1

A further assay has as its target T7, ETV3L (Homo sapiens, UniProt Q6ZN32 1-361).
T7 sequence: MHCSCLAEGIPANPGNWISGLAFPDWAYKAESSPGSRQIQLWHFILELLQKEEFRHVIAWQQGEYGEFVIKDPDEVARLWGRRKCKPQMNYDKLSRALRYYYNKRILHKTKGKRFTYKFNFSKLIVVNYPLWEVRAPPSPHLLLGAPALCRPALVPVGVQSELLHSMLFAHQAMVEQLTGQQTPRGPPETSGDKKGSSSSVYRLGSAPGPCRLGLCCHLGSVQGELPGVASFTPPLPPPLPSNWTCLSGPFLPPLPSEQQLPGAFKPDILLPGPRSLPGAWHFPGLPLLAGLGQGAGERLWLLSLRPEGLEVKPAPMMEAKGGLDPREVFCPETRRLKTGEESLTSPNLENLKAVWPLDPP
Conditions: protein: recombinant; tags: N-terminal GST; dsDNA, one strand shown. Summed up: as §1

Another assay deals with T8, ETS2 (Homo sapiens, UniProt P15036 1-469).
T8 sequence: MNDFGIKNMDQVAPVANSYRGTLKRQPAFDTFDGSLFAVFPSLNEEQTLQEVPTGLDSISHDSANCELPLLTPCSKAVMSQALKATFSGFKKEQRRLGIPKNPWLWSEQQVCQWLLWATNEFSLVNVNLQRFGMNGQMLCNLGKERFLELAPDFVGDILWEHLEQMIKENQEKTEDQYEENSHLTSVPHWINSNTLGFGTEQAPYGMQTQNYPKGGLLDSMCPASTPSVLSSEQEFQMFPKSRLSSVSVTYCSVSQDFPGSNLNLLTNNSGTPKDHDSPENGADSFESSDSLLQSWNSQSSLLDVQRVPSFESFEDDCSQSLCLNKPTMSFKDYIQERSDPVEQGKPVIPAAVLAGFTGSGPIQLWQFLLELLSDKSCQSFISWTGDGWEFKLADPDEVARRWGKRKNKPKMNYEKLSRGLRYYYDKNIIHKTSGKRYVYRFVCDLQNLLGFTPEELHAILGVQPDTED
Conditions: protein: recombinant; tags: N-terminal GST; dsDNA, one strand shown. Summed up: as §1

The target in the next assay is T9, SPDEF (Homo sapiens, UniProt O95238 1-335).
T9 sequence: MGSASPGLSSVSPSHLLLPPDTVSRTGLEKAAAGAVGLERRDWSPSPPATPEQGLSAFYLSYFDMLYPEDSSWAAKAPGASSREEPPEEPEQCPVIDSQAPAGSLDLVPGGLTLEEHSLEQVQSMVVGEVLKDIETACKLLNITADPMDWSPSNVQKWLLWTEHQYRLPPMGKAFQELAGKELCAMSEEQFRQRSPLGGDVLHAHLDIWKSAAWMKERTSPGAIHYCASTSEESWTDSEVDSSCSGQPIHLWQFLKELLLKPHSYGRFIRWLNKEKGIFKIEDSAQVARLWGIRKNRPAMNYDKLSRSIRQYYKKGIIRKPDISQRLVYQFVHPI
The settings on record: protein: recombinant; tags: N-terminal GST; dsDNA, one strand shown. The essentials: as §1

A further assay concerns the target T10, ETV7 (Homo sapiens, UniProt Q9Y603 1-341).
T10 sequence: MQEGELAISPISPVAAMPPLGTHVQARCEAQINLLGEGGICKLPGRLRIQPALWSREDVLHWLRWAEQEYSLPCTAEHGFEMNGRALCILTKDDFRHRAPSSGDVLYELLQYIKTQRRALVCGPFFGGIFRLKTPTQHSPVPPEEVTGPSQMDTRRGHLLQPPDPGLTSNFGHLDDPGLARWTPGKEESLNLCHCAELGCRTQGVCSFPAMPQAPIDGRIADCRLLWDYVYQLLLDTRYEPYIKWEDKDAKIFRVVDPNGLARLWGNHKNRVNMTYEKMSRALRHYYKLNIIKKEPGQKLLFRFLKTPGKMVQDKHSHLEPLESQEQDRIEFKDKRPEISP
The settings on record: protein: recombinant; tags: N-terminal GST; dsDNA, one strand shown. The essentials: as §1

In a further assay the target is T11, ELF5 (Homo sapiens, UniProt Q9UKW6-2 1-255).
T11 sequence: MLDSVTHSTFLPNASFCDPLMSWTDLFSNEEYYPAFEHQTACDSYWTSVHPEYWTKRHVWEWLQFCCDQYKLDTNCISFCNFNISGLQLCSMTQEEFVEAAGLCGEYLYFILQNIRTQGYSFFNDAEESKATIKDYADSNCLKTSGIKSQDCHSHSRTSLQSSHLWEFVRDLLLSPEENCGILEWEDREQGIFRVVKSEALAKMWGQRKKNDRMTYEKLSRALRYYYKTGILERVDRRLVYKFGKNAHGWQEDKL
Conditions: protein: recombinant; tags: N-terminal GST; dsDNA, one strand shown. Summed up: as §1

Another assay has as its target T12, ETV3 (Homo sapiens, UniProt P41162-2 1-143).
T12 sequence: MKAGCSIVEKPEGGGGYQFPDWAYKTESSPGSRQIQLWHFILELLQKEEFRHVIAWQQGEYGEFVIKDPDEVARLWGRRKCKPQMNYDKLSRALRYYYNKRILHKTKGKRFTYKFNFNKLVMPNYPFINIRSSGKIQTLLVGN
The settings on record: protein: recombinant; tags: N-terminal GST; dsDNA, one strand shown. The essentials: as §1

A further assay addresses ETV6 (Homo sapiens, UniProt P41212 1-452). Conditions: protein: recombinant; tags: N-terminal GST; dsDNA, one strand shown. Summed up: as §1

HSF1, sequence (Q00613 whole entry): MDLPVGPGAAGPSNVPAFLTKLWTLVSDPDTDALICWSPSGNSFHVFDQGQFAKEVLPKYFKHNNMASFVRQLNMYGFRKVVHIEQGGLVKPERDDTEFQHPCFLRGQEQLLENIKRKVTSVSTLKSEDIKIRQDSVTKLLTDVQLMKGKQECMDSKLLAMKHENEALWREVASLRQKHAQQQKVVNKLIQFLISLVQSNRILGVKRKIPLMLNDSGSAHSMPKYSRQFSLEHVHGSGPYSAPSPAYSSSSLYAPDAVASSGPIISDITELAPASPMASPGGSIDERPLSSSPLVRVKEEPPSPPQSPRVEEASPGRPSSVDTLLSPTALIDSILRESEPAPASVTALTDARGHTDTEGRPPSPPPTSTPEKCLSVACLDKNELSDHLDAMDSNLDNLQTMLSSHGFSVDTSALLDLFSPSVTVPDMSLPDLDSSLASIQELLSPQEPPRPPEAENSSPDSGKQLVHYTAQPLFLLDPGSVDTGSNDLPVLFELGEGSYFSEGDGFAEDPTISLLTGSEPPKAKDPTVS
ETV1, sequence (P50549 whole entry): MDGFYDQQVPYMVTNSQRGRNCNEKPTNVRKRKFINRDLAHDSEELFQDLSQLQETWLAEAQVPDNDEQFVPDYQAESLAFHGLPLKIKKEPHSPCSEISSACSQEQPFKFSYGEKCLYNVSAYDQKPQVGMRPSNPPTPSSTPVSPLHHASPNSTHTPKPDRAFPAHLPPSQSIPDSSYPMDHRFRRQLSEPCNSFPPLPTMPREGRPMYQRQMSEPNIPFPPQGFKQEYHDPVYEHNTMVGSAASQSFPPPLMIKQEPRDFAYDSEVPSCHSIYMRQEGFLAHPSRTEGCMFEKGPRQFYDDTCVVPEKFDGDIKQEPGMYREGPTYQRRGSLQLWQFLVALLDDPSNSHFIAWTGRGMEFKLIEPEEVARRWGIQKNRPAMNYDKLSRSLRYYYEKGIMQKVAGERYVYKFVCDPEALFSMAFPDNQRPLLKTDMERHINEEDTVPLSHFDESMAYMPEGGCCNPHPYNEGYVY
CRX, sequence (O43186 whole entry): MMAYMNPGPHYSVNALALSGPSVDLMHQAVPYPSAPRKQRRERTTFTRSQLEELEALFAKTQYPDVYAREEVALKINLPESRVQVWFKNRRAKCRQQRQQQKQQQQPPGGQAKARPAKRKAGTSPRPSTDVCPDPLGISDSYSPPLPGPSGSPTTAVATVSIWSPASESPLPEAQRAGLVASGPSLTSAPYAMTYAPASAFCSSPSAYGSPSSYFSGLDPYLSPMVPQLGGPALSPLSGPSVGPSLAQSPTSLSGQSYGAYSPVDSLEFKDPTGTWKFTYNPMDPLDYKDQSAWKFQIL
ETV5, sequence (P41161 whole entry): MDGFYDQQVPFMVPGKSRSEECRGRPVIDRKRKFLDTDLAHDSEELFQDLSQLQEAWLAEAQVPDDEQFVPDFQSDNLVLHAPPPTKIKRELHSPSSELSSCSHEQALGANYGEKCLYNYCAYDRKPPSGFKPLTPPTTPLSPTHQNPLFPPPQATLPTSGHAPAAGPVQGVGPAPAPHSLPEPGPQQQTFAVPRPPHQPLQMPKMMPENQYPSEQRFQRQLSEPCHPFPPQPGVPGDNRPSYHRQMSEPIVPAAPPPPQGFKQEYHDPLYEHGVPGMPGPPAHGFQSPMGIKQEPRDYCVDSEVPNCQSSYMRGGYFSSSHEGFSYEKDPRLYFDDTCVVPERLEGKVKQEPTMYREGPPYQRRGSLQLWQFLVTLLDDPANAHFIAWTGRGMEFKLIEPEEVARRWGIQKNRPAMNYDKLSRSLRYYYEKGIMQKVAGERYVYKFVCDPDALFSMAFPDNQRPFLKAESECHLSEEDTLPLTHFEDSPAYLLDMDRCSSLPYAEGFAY
ELF4, sequence (Q99607 whole entry): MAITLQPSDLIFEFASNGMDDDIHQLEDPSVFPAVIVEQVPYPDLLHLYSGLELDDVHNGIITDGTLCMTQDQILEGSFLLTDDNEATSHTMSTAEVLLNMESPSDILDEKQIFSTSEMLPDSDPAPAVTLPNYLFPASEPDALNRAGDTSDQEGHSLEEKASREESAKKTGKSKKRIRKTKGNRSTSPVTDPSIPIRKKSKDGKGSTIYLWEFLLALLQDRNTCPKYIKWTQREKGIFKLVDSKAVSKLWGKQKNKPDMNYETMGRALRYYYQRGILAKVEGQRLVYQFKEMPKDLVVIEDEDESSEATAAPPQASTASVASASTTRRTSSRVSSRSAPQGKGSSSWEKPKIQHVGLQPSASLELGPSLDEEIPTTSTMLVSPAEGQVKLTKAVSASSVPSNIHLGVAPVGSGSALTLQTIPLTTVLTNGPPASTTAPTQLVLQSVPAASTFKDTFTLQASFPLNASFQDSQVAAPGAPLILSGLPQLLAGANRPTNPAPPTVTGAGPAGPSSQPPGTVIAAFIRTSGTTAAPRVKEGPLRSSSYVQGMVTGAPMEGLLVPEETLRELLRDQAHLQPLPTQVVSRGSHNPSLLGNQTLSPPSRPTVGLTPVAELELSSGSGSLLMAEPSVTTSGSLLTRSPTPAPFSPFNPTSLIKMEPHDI
ETV6, sequence (P41212 whole entry): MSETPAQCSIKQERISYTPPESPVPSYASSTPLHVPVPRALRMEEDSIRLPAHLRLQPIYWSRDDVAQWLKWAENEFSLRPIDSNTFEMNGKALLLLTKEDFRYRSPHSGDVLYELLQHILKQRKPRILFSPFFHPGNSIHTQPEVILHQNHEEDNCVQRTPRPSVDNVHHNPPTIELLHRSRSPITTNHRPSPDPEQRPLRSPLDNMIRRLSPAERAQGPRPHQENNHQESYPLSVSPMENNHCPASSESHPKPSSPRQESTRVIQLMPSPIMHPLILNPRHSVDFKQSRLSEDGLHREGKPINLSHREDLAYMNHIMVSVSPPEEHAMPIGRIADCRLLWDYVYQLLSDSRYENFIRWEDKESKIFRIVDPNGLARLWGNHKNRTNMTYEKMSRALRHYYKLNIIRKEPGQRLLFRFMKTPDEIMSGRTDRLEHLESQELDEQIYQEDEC

In the case of TCCTTT, the binding signal is 1.69 fold enrichment (6-mer frequency, TF over GST control) with FEV; 1.69 fold enrichment (6-mer frequency, TF over GST control) with ETV5; 1.57 fold enrichment (6-mer frequency, TF over GST control) with HSF1; 1.76 fold enrichment (6-mer frequency, TF over GST control) with SPIC; 1.77 fold enrichment (6-mer frequency, TF over GST control) in the assay with ELF4; 1.62 fold enrichment (6-mer frequency, TF over GST control) with ELK4. Also, the binding signal is 1.47 fold enrichment (6-mer frequency, TF over GST control) with ETV2; 1.78 fold enrichment (6-mer frequency, TF over GST control) in the assay with ELF3; 1.67 fold enrichment (6-mer frequency, TF over GST control) in the assay with CRX; 1.68 fold enrichment (6-mer frequency, TF over GST control) with ETV1; 1.62 fold enrichment (6-mer frequency, TF over GST control) with ERF; 1.85 fold enrichment (6-mer frequency, TF over GST control) with ETV3L. The binding signal with ETS2 was 1.67 fold enrichment (6-mer frequency, TF over GST control); in the assay with SPDEF, 1.76 fold enrichment (6-mer frequency, TF over GST control); with ETV7 it was 1.59 fold enrichment (6-mer frequency, TF over GST control); with ELF5 it was 2 fold enrichment (6-mer frequency, TF over GST control); with ETV3 it was 1.78 fold enrichment (6-mer frequency, TF over GST control); with ETV6 it was 1.76 fold enrichment (6-mer frequency, TF over GST control).
